# In ChEMBL document CHEMBL1961873, “Compounds: GSK PKIS; Assays: Nanosyn kinase panel” (2012):
# Key:
# [1] = biological target: T1, Serine/threonine-protein kinase Nek9 (Homo sapiens) (UniProt Q8TD19); conditions: at 1 µM;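 note: each value is a mean percent inhibition of NEK9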
# T1 sequence (whole entry): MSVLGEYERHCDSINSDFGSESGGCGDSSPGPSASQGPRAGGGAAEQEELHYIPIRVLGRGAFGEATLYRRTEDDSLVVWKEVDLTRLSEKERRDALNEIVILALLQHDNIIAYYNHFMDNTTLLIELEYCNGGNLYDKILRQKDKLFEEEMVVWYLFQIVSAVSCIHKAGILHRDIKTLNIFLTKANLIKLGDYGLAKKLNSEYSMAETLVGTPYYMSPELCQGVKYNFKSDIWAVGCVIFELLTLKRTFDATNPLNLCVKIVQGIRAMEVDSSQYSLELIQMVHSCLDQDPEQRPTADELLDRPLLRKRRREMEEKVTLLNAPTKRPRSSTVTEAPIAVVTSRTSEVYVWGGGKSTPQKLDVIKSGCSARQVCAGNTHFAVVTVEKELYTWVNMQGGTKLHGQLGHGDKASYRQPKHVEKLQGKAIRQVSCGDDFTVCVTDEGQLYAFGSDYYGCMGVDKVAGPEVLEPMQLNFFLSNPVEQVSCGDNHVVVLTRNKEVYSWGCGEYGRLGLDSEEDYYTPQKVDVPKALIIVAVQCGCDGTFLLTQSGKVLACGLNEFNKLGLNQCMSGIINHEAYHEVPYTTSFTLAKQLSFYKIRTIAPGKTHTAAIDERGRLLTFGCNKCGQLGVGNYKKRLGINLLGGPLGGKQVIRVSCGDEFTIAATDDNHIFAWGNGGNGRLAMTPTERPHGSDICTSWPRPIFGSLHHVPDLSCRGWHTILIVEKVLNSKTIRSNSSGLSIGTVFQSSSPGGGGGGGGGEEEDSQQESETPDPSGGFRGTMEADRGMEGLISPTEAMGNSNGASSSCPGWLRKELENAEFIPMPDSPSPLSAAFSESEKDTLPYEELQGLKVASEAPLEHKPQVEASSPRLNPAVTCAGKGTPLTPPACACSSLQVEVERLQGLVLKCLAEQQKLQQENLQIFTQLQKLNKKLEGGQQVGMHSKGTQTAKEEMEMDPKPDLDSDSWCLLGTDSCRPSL
# [2] = biological target: Serine/threonine-protein kinase PLK1 (Homo sapiens) (UniProt P53350); conditions: at 0.1 µM
# Sequence of Serine/threonine-protein kinase PLK1 (Homo sapiens) (P53350 whole entry): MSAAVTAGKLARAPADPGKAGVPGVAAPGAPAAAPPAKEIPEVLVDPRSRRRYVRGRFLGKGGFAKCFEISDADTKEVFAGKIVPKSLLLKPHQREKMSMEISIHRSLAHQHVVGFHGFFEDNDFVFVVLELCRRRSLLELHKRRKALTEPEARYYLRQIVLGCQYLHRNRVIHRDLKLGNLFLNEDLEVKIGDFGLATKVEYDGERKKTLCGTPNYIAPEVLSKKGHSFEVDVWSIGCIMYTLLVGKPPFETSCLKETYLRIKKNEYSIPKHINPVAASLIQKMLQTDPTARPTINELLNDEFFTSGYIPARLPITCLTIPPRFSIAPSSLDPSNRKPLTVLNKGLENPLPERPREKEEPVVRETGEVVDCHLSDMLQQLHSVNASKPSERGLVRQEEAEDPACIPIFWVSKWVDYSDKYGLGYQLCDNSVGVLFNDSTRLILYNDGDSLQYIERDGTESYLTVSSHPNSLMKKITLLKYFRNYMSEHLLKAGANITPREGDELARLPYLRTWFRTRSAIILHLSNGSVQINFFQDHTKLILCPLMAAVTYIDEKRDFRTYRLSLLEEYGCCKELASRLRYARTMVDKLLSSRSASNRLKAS
# [3] = biological target: Serine/threonine-protein kinase PLK1 (Homo sapiens) (UniProt P53350); conditions: at 1 µM
# [4] = biological target: T2, Dual specificity protein kinase TTK (Homo sapiens) (UniProt P33981); conditions: at 0.1 µM
# T2 sequence (whole entry): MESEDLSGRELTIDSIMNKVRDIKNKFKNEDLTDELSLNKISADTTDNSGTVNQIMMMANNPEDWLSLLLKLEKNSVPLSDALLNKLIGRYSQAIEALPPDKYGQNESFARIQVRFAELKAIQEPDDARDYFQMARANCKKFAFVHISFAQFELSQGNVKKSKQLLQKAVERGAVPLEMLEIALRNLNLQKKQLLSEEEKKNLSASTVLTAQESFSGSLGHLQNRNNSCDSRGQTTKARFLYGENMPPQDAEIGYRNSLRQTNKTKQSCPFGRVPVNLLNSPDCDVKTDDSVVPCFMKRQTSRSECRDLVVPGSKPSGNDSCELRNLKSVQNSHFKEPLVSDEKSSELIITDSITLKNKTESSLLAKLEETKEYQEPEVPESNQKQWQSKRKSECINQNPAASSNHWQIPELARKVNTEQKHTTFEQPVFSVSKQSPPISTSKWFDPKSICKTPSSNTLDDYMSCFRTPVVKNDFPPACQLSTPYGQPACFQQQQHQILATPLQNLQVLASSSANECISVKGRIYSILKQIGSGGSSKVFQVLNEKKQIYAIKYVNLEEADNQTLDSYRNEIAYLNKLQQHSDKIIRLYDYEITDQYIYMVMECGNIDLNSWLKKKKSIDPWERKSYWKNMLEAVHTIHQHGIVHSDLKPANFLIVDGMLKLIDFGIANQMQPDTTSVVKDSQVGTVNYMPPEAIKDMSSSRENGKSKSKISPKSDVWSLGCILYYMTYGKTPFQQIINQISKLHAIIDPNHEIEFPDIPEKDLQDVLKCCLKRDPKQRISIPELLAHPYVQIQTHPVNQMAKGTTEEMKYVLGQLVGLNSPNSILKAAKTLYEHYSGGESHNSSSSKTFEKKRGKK
# [5] = test system: T3, Receptor-type tyrosine-protein kinase FLT3 (Homo sapiens), P36888 [D835Y]; conditions: at 1 µM
# T3 sequence (whole entry): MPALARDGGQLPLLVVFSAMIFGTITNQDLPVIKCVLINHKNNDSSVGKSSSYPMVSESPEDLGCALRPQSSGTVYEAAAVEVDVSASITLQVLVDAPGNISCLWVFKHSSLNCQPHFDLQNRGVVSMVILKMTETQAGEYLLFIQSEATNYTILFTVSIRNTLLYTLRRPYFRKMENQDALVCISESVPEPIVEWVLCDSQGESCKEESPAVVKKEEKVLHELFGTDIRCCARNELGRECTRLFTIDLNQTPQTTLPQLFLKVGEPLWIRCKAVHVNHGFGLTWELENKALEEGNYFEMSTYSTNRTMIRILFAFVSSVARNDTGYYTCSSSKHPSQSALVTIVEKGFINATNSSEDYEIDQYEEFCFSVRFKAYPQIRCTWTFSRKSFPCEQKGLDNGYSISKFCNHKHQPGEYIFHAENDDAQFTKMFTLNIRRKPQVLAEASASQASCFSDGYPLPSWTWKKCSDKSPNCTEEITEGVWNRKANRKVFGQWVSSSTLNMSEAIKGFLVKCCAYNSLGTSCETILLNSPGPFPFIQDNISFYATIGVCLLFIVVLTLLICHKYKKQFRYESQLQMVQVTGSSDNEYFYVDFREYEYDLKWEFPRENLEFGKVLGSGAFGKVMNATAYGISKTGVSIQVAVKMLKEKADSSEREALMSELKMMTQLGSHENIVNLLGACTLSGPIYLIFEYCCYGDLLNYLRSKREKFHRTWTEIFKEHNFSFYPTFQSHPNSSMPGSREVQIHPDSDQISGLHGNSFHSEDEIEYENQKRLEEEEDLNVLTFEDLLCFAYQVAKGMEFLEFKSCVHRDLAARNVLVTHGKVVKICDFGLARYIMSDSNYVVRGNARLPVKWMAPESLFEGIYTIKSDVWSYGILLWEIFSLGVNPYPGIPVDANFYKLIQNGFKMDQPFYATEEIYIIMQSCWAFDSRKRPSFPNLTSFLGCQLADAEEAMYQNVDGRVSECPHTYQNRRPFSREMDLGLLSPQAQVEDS
# [6] = biological target: Vascular endothelial growth factor receptor 3 (Homo sapiens) (UniProt P35916); conditions: at 0.1 µM
# Sequence of Vascular endothelial growth factor receptor 3 (Homo sapiens) (P35916 whole entry): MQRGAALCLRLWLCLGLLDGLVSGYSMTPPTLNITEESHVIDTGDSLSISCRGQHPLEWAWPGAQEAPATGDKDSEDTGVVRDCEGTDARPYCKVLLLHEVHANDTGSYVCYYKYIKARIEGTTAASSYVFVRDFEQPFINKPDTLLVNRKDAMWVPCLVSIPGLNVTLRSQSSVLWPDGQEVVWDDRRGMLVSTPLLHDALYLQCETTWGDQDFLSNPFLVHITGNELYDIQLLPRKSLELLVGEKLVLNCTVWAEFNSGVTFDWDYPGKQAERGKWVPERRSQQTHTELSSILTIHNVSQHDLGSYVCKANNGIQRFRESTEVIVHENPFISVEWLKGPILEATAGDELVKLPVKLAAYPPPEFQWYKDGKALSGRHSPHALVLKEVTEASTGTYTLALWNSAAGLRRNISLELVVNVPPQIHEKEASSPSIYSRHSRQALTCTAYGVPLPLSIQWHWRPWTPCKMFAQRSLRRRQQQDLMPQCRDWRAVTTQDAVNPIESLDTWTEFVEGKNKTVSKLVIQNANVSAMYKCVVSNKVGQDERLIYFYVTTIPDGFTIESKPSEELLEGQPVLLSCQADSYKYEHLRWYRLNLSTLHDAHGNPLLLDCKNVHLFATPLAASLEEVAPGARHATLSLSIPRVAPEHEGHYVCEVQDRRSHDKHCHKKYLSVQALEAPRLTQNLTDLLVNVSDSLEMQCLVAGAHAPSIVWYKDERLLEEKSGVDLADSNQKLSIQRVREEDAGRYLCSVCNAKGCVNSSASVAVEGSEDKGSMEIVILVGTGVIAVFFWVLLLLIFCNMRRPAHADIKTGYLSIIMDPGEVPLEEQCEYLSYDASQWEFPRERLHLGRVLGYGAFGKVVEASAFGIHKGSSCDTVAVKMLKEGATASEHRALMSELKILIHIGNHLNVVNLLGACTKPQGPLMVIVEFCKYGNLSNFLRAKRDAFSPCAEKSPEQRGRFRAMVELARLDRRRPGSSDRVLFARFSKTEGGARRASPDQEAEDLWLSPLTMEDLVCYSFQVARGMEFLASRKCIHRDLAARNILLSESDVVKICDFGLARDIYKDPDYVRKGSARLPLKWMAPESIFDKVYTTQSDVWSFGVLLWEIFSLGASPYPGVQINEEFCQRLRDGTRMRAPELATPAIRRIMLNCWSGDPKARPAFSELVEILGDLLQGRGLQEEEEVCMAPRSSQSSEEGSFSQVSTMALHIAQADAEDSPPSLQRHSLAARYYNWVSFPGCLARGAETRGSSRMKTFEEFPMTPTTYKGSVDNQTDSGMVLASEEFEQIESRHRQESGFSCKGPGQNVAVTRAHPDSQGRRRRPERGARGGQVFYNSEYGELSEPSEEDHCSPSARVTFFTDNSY
# [7] = biological target: Vascular endothelial growth factor receptor 3 (Homo sapiens) (UniProt P35916); conditions: at 1 µM
# [8] = biological target: Macrophage colony-stimulating factor 1 receptor (Homo sapiens) (UniProt P07333); conditions: at 0.1 µM
# Sequence of Macrophage colony-stimulating factor 1 receptor (Homo sapiens) (P07333 whole entry): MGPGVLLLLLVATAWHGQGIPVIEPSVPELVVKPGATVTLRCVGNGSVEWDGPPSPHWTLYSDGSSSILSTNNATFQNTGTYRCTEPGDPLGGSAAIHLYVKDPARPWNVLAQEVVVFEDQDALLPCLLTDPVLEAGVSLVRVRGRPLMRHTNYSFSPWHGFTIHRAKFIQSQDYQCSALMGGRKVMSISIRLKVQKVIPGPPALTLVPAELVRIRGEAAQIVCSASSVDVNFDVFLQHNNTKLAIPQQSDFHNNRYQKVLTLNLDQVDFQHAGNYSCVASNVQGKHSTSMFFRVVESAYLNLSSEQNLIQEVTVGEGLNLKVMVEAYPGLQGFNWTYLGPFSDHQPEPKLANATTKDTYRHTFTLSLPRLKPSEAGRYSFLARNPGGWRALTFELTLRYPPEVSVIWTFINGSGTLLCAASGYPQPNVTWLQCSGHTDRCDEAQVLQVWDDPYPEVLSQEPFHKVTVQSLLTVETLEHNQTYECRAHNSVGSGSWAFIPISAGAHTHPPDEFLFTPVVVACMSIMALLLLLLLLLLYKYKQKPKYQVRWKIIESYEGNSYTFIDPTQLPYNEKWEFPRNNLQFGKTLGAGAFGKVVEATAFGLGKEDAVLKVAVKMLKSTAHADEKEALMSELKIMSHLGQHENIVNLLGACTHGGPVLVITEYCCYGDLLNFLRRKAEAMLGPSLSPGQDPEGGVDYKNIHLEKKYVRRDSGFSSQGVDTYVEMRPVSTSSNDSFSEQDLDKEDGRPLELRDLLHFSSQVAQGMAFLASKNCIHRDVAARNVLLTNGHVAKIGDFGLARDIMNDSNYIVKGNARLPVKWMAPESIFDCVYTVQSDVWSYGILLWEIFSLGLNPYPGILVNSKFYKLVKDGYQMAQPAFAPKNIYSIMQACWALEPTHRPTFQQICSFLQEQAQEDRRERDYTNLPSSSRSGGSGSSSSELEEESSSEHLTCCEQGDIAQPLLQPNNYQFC
# [9] = biological target: Macrophage colony-stimulating factor 1 receptor (Homo sapiens) (UniProt P07333); conditions: at 1 µM
# [10] = biological target: Tyrosine-protein kinase Fyn (Homo sapiens) (UniProt P06241); conditions: at 0.1 µM
# Sequence of Tyrosine-protein kinase Fyn (Homo sapiens) (P06241 2-537 limits assumed): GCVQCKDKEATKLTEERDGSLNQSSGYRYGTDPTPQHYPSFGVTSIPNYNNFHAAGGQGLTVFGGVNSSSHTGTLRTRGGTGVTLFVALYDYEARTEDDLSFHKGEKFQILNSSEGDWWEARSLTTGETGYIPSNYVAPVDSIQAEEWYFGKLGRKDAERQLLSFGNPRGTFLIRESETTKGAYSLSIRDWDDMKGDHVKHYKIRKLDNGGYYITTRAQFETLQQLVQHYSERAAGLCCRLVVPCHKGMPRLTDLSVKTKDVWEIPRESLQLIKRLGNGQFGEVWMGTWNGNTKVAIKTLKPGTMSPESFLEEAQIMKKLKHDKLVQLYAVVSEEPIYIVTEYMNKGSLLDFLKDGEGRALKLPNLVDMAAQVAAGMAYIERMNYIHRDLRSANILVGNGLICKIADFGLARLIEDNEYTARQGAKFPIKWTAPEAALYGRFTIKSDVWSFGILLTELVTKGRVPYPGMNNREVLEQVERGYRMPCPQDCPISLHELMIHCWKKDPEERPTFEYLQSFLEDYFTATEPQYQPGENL
Structure (SMILES),inhibition [1],inhibition [2],inhibition [3],inhibition [4],inhibition [5],inhibition [6],inhibition [7],inhibition [8],inhibition [9],inhibition [10]
NS(=O)(=O)c1cccc(N/C=C2\C(=O)Nc3ccccc32)c1,4.34%,3.78%,4.79%,9.01%,25.9%,1.98%,14.8%,5.41%,25.1%,2.53%
CS(=O)(=O)Nc1ccc(-c2ccc3c(NC(=O)C4CC4)n[nH]c3c2)cc1,-0.22%,4.12%,4.87%,7.49%,3.86%,-0.12%,2.39%,1.7%,3.16%,0.67%
CCN1CCC(C(=O)Nc2n[nH]c3nnc(-c4cccc(F)c4F)cc23)CC1,3.91%,-0.35%,-0.89%,-0.14%,1.33%,1.09%,0.68%,-1.42%,7.94%,1.4%
COc1ccc(Nc2ncc(-c3ccccc3)o2)cc1OC,9.31%,2.85%,1.53%,2.17%,47.1%,5.08%,25.5%,21.9%,77.2%,4.17%
c1cnn2ncc(-c3ccnc(NCCCN4CCOCC4)n3)c2c1,9.51%,4.18%,3.55%,9.47%,1.99%,0.01%,0.07%,-0.33%,5.17%,2.47%
COc1cccc(Nc2nccc(-c3cnn4ncccc34)n2)c1,26.1%,3.48%,21.3%,4.85%,52.3%,-0.16%,30.2%,50.4%,90.9%,1.46%
COc1cc2c(cc1Nc1nc(Nc3cccc(F)c3C(N)=O)c3cc[nH]c3n1)N(C(=O)CN1CCN(C(C)C)CC1)CC2,6.33%,4.96%,25.8%,11.4%,2%,-0.29%,4.32%,-0.95%,5.37%,1.51%
